The results in this text go back to publication PMC5540273 (PLoS ONE, 2017).

The structures appear in SMILES notation.

In one assay the test system is T1, DLK.
T1 construct: gene MAP3K12

For the next assay, the system named is T2, CTK.
T2 construct: gene MATK

The next assay has as its system T3, DCAMKL1.
T3 construct: gene DCLK1

A further assay concerns T4, DCAMKL3.
T4 construct: gene DCLK3
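Note: kd values determined as follow-up on hits from a single-replicate KINOMEscan panel screen.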

One may read the Kd as the equilibrium constant for the complex coming apart. A lower Kd goes with tighter binding. Turning to `CN1c2ccc(-c3ccc(C(=O)NCCO)cc3)cc2-c2[nH]ncc2S1(=O)=O`, binding in the assay with CLK2 was characterised by a dissociation constant (Kd) of 700 nM.
The same measure, in the same setting: for `CSc1ccc(NC2=C(c3ccccc3Cl)C(=O)NC2=O)cc1` [SB-342411] the value was 460 nM.
With `Fc1cccc(COc2ccc(Nc3ncnc4sc(-c5ccc[nH]5)cc34)cc2Cl)c1` [GW707818], the Kd in the assay with CLK4 is more than 10000 nM.
Turning to `c1ccc(-c2ccc3c(-c4ccnc(Nc5ccc6c(c5)OCCO6)n4)cnn3n2)cc1` [GW818941], the Kd in the assay on CSK was more than 10000 nM.
Still for that read-out and setting: for `Cc1ccc(C)c(NC(=O)NCCNc2ccnc(Nc3ccc(F)cc3)n2)c1` [GSK1379878] the value was more than 10000 nM.
For `Cn1ccc2ncnc(Oc3ccc(NC(=O)Nc4cccnc4)c(Cl)c3)c21`, binding with DDR2 was characterised by a dissociation constant (Kd) of 76 nM.
The molecule `Cc1ccc(NC(=O)c2cccc(C#N)c2)cc1-c1ccc(C(=O)Nc2ccncc2)cc1` [GSK1398463] returned an equilibrium dissociation constant (Kd) in the assay with DDR2 of 140 nM.
Molecule `CSc1nn2c(=O)cc(N3CCOCC3)nc2n1Cc1cccc(Cl)c1Cl` [GSK2347225] returned an equilibrium dissociation constant (Kd) in the assay with DLK of more than 10000 nM.
In the case of `COc1ccc(Nc2nccc(N3CCC(NC(=O)Nc4ccc5c(c4)OCO5)C3)n2)cc1` (stereo not drawn) [GSK1379745], the equilibrium dissociation constant (Kd) with CSNK1D was more than 10000 nM.
The molecule `COC(=O)c1c(-c2ccccc2)c2cc(Cl)ccc2c(=O)n1Cc1ccc(S(C)(=O)=O)cc1` returned a Kd in the assay on CSNK1G1 of more than 10000 nM.
As for `Nc1nc(-c2ccc3c(N)n[nH]c3c2)cc(N2CCC[C@@H](C(=O)Nc3ccccc3)C2)n1.O=C(O)C(F)(F)F.O=C(O)C(F)(F)F` [GSK2288359], the dissociation constant (Kd) in the assay on CSNK1G2 is more than 10000 nM.
The same measure, in the same setting: for `O=C(Nc1ccccc1F)NC1CCN(c2ccnc(Nc3ccc(F)cc3)n2)C1` (stereo not drawn) [GSK1379722] the value was more than 10000 nM.
Consider `Cc1cccc(-c2nc(Nc3ccc4[nH]nnc4c3)c3ccccc3n2)n1` [GW867587], for which the Kd in the assay with CSNK2A1 amounted to 770 nM.
Turning to `O=C(Nc1ccccc1)Nc1ccc(Oc2ccc3nccn3n2)cc1`, the figures for the Kd with CTK and in the assay on DDR2 were more than 10000 nM and 3 nM, respectively.
For the molecule `COC(=O)c1cccc(NC(=O)NCCNc2ccnc(Nc3ccc(F)cc3)n2)c1` [GSK1379883], the Kd in the assay on DCAMKL1 was more than 10000 nM.
As to `C[C@@H]1CCN(C(=O)CO)C[C@@H]1N(C)c1ncnc2[nH]ccc12`, in the assay on DCAMKL3, the affinity, expressed as Kd, was 240 nM.
For `Clc1ccc(-c2cc(-c3c[nH]nc3-c3ccccn3)ccn2)cc1` [GW681251], in the assay on DLK, the Kd was more than 10000 nM.
